The results in this text go back to ChEMBL document CHEMBL3988442, “University of Dundee, Small-Polar-MMV Screening Library” (2021).

For some of these results: Results with a measured potency or affinity are listed apart.

Design in all cases: scale not given: direction of the effect not stated beside the values
Experiment [1] deals with Protein translocase subunit SecA (Escherichia coli (strain K12)) (UniProt P10408). Kind of experiment: Assay to Identify E. coli SecA ATPase Inhibitors. The experiment is classed as functional. As to conditions: 30 µM.
Sequence of Protein translocase subunit SecA (Escherichia coli (strain K12)) (P10408 whole entry): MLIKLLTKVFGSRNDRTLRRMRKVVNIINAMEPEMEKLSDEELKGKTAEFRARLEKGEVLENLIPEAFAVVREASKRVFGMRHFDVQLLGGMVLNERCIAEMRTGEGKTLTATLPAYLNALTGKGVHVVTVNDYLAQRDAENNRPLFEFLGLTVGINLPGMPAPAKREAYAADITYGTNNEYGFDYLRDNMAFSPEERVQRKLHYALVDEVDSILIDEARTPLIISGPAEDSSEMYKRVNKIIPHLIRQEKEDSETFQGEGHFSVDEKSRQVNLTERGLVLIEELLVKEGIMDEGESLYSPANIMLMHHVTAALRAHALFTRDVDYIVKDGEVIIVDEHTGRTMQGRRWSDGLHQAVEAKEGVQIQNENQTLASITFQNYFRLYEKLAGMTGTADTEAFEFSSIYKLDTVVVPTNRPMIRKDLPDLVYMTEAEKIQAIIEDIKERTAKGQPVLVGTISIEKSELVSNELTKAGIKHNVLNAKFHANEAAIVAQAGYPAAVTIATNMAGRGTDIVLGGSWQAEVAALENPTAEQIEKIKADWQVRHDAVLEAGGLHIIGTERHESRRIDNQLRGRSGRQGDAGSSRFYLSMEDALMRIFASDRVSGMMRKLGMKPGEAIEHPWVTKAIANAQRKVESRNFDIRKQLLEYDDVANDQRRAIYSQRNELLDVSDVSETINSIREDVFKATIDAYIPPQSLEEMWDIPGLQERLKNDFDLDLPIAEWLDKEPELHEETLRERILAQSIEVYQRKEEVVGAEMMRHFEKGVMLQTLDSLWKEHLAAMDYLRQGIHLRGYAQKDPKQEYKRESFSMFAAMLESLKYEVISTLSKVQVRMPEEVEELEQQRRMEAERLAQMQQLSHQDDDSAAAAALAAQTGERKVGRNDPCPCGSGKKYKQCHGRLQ
Experiment [2] concerns the target T1, Ubiquitin-activating enzyme e1, putative (Leishmania donovani (strain BPK282A1)) (UniProt E9BSI1).
T1 sequence (whole entry): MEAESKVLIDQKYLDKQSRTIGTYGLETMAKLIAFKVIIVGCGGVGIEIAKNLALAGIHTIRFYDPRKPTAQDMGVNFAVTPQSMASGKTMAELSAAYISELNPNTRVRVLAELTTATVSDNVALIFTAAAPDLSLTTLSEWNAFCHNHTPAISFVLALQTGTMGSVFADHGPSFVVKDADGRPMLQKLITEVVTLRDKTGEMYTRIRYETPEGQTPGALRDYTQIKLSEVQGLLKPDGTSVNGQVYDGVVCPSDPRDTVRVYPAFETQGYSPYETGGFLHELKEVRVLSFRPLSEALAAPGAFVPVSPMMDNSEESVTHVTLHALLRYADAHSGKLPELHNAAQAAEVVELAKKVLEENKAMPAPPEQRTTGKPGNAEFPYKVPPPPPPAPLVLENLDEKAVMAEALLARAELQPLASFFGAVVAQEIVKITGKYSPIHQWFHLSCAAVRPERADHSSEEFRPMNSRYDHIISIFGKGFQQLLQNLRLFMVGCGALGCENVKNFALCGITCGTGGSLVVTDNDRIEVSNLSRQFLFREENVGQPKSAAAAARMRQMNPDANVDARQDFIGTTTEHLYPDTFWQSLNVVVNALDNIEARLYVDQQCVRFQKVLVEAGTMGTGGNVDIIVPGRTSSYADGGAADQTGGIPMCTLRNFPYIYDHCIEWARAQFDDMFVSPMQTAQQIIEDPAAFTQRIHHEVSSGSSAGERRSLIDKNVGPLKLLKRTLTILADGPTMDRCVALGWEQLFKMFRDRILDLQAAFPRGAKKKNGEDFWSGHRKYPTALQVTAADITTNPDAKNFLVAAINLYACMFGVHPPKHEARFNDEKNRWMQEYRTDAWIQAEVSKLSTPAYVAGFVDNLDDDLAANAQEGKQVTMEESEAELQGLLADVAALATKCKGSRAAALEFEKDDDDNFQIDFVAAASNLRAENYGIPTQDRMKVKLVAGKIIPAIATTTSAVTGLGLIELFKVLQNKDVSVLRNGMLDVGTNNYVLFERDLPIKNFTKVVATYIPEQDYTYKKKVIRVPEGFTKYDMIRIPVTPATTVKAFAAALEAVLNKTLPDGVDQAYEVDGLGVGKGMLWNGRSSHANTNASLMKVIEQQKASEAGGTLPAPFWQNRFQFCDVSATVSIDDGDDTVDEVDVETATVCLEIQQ
Kind of experiment: Leishmania donovani Ubiquitin Activating Enzyme (LdE1). The experiment is classed as functional. The following applies: 30 µM.

Experiment [3] concerns the target AMP-activated protein kinase, AMPK (Homo sapiens) (UniProt P54646+O43741+P54619+Q9UGJ0+Q9Y478+Q13131+Q9UGI9). In words: AMP-dependent Kinase enzyme assay. An in vitro enzyme assay that detects ADP turnover that is directly proportional to AMPK activity. This uses naive AMPK that is activated during the assay with MK-8722. The experiment is classed as functional. As to conditions: 30 µM.

Experiment [4] addresses Sialic acid-binding Ig-like lectin 9 (Homo sapiens) (UniProt Q9Y336). In words: Hs-Siglec9 ALPHAscreen SOP 20170721. As to conditions: 10 µM.
The next experiment concerns Trypanosoma cruzi. In words: Trypanosoma cruzi phosphomannomutase and mannose-1-phosphate guanylyltransferase assay. It counts as functional. The following applies: 10 µM.
The target of experiment [5] is T2, Arginase-2, mitochondrial (Homo sapiens) (UniProt P78540).
T2 sequence (whole entry): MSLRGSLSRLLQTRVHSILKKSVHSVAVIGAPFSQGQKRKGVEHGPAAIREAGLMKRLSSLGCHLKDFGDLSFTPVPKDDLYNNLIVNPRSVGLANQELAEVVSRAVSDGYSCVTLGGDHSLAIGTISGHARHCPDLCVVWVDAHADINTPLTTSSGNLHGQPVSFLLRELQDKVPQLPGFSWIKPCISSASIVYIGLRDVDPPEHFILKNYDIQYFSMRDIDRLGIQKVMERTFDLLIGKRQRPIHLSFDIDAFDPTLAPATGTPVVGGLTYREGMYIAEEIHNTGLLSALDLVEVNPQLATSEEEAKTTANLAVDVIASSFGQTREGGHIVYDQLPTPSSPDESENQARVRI
In words: in vitro enzyme assay to detect the production of urea directly proportional to the activity of Arginase II. Also: in the data most compounds retested in dose-response had high values. The experiment is classed as functional. As to conditions: 33.3 µM.

For experiment [6], the target named is T3, Proteasome subunit beta (Trypanosoma cruzi) (UniProt O96673).
T3 sequence (whole entry): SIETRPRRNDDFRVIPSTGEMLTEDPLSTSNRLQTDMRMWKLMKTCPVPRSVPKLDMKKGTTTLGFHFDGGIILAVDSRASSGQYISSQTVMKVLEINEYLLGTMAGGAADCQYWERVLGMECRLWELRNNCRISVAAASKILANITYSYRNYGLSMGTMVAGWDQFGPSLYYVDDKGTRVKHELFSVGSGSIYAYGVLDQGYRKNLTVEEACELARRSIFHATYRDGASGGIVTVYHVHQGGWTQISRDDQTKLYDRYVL
In words: Trypanosoma cruzi proteasome chymotrypsin-like activity (TcProtChymo) assay. Also: in the data most compounds retested in dose-response had high values. It counts as functional. As to conditions: 9.37 µM.

The species entered for another experiment is Homo sapiens. Kind of experiment: To identify inhibition of the IFN signalling (Jak-Stat) pathway via expression of an eGFP reporter gene under the control of an IFN-stimulated response element (ISRE) containing MxA promoter. The experiment is classed as functional. As to conditions: 30 µM. For orientation: A reporter such as luciferase makes a cellular process visible.

The target of experiment [7] is T4, Tyrosyl-tRNA synthetase, putative (Trypanosoma cruzi (strain CL Brener)) (UniProt Q4DSP6).
T4 sequence (whole entry): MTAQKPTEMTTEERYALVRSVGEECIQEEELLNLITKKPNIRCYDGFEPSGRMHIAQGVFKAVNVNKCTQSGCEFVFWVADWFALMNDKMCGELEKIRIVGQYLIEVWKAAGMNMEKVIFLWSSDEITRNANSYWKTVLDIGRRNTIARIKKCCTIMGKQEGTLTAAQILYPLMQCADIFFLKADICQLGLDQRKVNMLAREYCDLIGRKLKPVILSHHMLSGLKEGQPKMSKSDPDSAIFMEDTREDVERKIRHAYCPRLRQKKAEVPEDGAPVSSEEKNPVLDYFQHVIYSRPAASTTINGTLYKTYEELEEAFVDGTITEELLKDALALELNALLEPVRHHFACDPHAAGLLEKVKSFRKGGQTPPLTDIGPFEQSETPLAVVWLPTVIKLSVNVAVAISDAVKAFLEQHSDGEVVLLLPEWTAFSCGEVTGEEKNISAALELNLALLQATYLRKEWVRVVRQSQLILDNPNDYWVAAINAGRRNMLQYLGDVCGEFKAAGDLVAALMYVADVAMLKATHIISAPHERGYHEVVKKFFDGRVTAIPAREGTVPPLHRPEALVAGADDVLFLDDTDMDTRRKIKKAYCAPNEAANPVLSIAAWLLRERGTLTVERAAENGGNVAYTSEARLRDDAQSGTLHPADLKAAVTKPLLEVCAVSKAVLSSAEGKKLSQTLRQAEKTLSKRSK
Kind of experiment: Trypanosoma cruzi tyrosyl tRNA synthetase (TcYRS) _High Tyrosine SOP. Also: in the data most compounds retested in dose-response had high values. It counts as functional. As to conditions: 30 µM.

Experiment [8] deals with T4, Tyrosyl-tRNA synthetase, putative (Trypanosoma cruzi (strain CL Brener)). Kind of experiment: Trypanosoma cruzi tyrosyl tRNA synthetase (TcYRS) SOP. The experiment is classed as functional. The following applies: 30 µM.
Experiment [9] concerns the target Chromo domain-containing protein 1 (Saccharomyces cerevisiae (strain ATCC 204508 / S288c) (Baker's yeast)) (UniProt P32657). Kind of experiment: ScCHD-1 Enzyme Inhibition Assay. Also: in the data most compounds retested in dose-response had high values. It counts as functional. The following applies: 30 µM.

Sequence of Chromo domain-containing protein 1 (Saccharomyces cerevisiae (strain ATCC 204508 / S288c) (Baker's yeast)) (P32657 whole entry, the tested form may be a part): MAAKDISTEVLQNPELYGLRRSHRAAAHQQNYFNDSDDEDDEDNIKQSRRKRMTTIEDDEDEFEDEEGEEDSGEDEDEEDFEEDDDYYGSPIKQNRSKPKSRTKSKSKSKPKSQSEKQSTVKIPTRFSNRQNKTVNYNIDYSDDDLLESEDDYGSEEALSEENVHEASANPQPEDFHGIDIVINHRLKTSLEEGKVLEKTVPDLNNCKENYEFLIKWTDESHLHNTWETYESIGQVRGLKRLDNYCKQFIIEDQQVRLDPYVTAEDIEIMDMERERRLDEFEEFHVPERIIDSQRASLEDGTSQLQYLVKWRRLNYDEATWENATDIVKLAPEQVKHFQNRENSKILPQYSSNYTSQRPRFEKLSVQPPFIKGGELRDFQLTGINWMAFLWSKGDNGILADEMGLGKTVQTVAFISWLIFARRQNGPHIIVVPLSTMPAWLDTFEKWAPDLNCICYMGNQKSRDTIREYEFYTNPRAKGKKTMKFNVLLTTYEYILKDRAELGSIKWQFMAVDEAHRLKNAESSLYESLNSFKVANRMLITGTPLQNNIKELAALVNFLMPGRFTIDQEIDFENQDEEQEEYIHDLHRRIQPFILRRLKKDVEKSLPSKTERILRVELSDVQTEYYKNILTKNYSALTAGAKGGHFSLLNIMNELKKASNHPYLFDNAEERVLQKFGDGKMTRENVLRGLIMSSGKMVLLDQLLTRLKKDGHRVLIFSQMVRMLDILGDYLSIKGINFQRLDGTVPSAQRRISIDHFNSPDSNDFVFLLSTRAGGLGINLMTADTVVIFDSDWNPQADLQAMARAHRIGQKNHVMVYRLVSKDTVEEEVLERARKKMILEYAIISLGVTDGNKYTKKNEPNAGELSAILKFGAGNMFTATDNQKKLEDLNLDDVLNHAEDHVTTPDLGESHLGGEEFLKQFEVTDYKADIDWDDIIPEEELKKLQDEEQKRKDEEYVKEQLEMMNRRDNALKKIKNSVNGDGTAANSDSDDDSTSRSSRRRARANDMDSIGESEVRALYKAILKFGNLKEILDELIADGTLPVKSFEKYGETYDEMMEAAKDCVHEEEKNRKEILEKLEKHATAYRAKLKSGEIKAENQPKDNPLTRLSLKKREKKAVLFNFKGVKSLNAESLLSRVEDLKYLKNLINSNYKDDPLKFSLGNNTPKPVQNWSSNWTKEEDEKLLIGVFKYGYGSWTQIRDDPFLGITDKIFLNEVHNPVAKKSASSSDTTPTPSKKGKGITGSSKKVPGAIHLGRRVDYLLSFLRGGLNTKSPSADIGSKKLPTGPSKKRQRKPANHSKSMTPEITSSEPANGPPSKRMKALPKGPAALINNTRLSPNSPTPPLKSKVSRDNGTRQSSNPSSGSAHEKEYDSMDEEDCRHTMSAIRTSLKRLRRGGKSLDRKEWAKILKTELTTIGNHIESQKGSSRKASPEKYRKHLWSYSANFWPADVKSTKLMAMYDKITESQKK
Sequence of Sialic acid-binding Ig-like lectin 9 (Homo sapiens) (Q9Y336 whole entry): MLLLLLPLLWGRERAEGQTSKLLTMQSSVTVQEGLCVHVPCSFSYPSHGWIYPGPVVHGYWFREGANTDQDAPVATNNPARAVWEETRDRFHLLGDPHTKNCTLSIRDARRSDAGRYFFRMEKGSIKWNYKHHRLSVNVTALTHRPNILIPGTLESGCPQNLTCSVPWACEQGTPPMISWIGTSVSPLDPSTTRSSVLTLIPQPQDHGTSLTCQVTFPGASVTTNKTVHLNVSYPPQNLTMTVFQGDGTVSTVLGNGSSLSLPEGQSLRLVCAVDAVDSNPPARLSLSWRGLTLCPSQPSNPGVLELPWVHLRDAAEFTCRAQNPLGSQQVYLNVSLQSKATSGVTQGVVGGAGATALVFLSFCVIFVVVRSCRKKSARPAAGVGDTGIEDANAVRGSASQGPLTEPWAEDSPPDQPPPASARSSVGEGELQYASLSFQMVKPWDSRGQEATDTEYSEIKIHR

On to `CCOc1ncccc1NC(=O)c1sccc1C`, for which the Percent Effect was -2.31% in experiment [1]; -1.39% in [2]; 2.84% in experiment [3]; -14.7% in experiment [4]; -4.57% in the experiment on Trypanosoma cruzi; 2.21% in [5]. Besides, the Percent Effect in experiment [6] is 23.2%; in the experiment listed under Homo sapiens it was -6.94%; in experiment [7], 4.21%; in experiment [8], 7.69%; in [9] it was 4%.

Regarding `Fc1cc(CNCc2ccc3c(c2)CCO3)ccc1N1CCOCC1`, the Percent Effect is -0.571% in experiment [1]; -8.11% in [2]; -9.24% in [3]; -2.02% in experiment [4]; 0% with Trypanosoma cruzi; -2.86% in experiment [5]. Moreover, the Percent Effect in experiment [6] is 6.38%; in the experiment filed under Homo sapiens, 2.17%; in [7] it was -2.65%; in [8] it was 0%; in experiment [9] it was -3.66%.

As to `Cc1ccc(CN(Cc2ccccn2)C2CC(C)(C)NC(C)(C)C2)s1`, the Percent Effect is -1.39% in experiment [1]; -4.05% in [2]; 8.17% in [3]; 7.72% in [4]; -3.95% with Trypanosoma cruzi; -0.232% in [5]. For the same compound, the Percent Effect in experiment [6] was 8.27%; in the experiment listed under Homo sapiens it was 5.16%; in experiment [7] it was 4.3%; in experiment [8], 3.9%; in [9], -9.63%.

`Cc1noc(C(C)C)c1C(=O)N1CCOCC1CC(=O)c1ccco1` (stereo unspecified): the Percent Effect in [1] was -0.641%; in experiment [2] it was 0%; in experiment [3], 17.2%; in experiment [4], -3.82%; with Trypanosoma cruzi, 0.487%; in experiment [5] it was 1.18%. The Percent Effect was 7.38% in experiment [6]; -20.2% in the experiment listed under Homo sapiens; -2.13% in experiment [7]; -7.79% in experiment [8]; -0.46% in experiment [9].

With `Cc1occc1C(=O)N1CCC2(CCC(=O)N(CC(N)=O)C2)CC1`, the Percent Effect is -6.56% in [1]; -4.17% in experiment [2]; 0.341% in [3]; 3.65% in [4]; -3.6% in the experiment with Trypanosoma cruzi; 2.21% in [5]. Further, the Percent Effect was 10.9% in experiment [6]; 3% in the experiment listed under Homo sapiens; -2.1% in experiment [7]; -7.69% in [8]; -2.07% in [9].

In the case of `O=C1N(CCCc2ccccc2)CCCC1(O)CNCc1ccccc1` (stereo unspecified), the Percent Effect in experiment [1] was -3.24%; in [2] it was 2.7%; in [3] it was -10.2%; in experiment [4] it was 31.6%; in the experiment with Trypanosoma cruzi it was 4.4%; in experiment [5], -0.248%. Further, the Percent Effect in experiment [6] was 8.5%; in the experiment listed under Homo sapiens, -7.46%; in experiment [7] it was 8.6%; in experiment [8], 18.5%; in experiment [9] it was -3.9%.

Consider `CCn1cc2c(n1)CN(Cc1ccncc1)CC2COCC1CC1` (stereo unspecified), for which the Percent Effect is -3.54% in experiment [1]; 10.7% in [2]; 12.3% in experiment [3]; 6.03% in experiment [4]; -1.97% with Trypanosoma cruzi; -0.699% in experiment [5]. Further, the Percent Effect was 10.7% in experiment [6]; 4.31% in the experiment filed under Homo sapiens; 6.38% in experiment [7]; 11.5% in experiment [8]; -6.9% in experiment [9].

Consider `CN1CCN(Cc2cn3c(n2)CN(Cc2cccnc2)CC3)CC1`, for which the Percent Effect in experiment [1] is 5.16%; in experiment [2], 16.2%; in experiment [3], 12.3%; in experiment [4], -13.1%; in the experiment on Trypanosoma cruzi, -7.14%; in experiment [5] it was 2.23%. The Percent Effect in experiment [6] is 5.72%; in the experiment filed under Homo sapiens, 16.3%; in experiment [7], 1.08%; in [8] it was 10.3%; in [9] it was -4.09%.

For `O=C(NCC1CCOCC1)[C@@H]1C[C@@H]2CCN(Cc3ccco3)C[C@H]2O1`, the Percent Effect was -0.876% in [1]; 5.33% in experiment [2]; -1.12% in [3]; 6.61% in [4]; -5.02% in the experiment on Trypanosoma cruzi; -54.7% in [5]. Moreover, the Percent Effect was 10.1% in experiment [6]; -10.2% in the experiment listed under Homo sapiens; 2.08% in experiment [7]; 7.5% in experiment [8]; -6.48% in experiment [9].

Regarding `CCn1cnnc1C1CCN(C(=O)COc2ccccc2)CC1`, the Percent Effect in [1] was -7.35%; in [2], 13%; in experiment [3] it was -3.46%; in [4], -2.33%; in the experiment on Trypanosoma cruzi, 4.6%; in experiment [5], -0.21%. Besides, the Percent Effect is 5.74% in [6]; 7.87% in the experiment listed under Homo sapiens; 4.76% in experiment [7]; 11.8% in experiment [8]; -22.2% in [9].

For the compound `O=C(c1ccncc1F)N1CCc2ncnc(-c3ccncc3)c2CC1`, the Percent Effect in experiment [1] is -6.29%; in [2] it was 5.41%; in [3], -2.05%; in experiment [4] it was -1.21%; with Trypanosoma cruzi, -5.38%; in experiment [5], -0.955%. The Percent Effect in experiment [6] is 10.7%; in the experiment filed under Homo sapiens, 14%; in experiment [7], 1.08%; in [8] it was 7.69%; in experiment [9], 0.761%.
